High-throughput results deposited in PubChem BioAssay by National Center for Advancing Translational Sciences (NCATS).
Sampled rows, rich in hits. Any-hit rate of the full collection: about 2.3%.
p53ts 32C tox – qHTS Screen for Compounds that Selectively Target Cancer Cells with p53 Mutations: Cytotoxicity of p53ts Cells at the Permissive Temperature | H1299-p53A138V at 32C, ATP luminescence viability, 24 h | Potency, µM (highest dose often 46.1 µM), without a hit: at the top dose activity change, negative = cytotoxicity, usual class: cytotoxic | 130,000 tested, 0.93% active;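 also: 0% = DMSO and -100% = full killing by reference compound; nearly all actives have a fitted effect of over 55% in size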
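Viability by ATPlite luminescence after 24 h compound treatment (up to 46 uM) at the permissive 32C. Cells are H1299 carrying p53 A138V. Scale runs from DMSO basal to 100 uM tamoxifen as full kill; AC50 from Hill fits.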
ERK AVP inh – qHTS Assay for Inhibitors of the ERK Signaling Pathway using a Homogeneous Screening Assay; Potency, µM (titrated, usually from 57.5 µM), inactives show top-dose activity, negative = inhibition, most hits filed as inhibitors; 72,000 tested, 0.99% active; AID 995, 2007; HEK293-V1b, vasopressin-stimulated pERK AlphaScreen; also: % is scaled to controls: 0 for no effect and ±100 for the full control effect; nearly all actives have a fitted effect of over 55% in size
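qHTS, compounds titrated on V1b-expressing HEK293 cells. Preincubation 30 min at 37C, vasopressin 25 nM for 5 min, lysis 10 min, bead incubation 5 hr at room temperature.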
Imprint erasure – qHTS Assay for Compounds that Induce Erasure of Genomic Imprints; mouse ES Peg3-LacZ reporter, beta-gal luminescence, 40 h; AID 1948, 2009; 110,000 tested, 0.02% active; Potency, µM (highest dose often 60.7 µM), without a hit: top-dose activity change, positive = activation, hits mostly activators
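Gelatin-coated wells received 300 freshly trypsinized female ES cells with a Peg3LacZ-Neo reporter on the maternal allele, then incubated 40 hours at 37C. BetaGlo was added for 5 minutes at room temperature before a single luminescence read.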
IkB sig inh – IkB Signaling. ABC-DLBCL IkBa-CBG/CBR dual luciferase ratio, 4 h; response scale: scaled: untreated 0%, proteasome inhibitor 100%. Potency, µM (highest dose often 57.1 µM), for the others: top-dose IkBa stabilization activation. 110,000 tested, 0.04% active. AID 445, 2006; active = well fitted curve in the direction sought with a large enough effect in the signal ratio, not every such curve was filed as active; inconclusive = small, poorly fitted or top-dose-only effect, or a change in a side signal; the % refers to the signal ratio;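 also: the direction sought is a rising ratio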
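Luminescence ratio of IκBα-fused green versus native red beetle luciferase in OCI-Ly3 cells, 4 h post-doxycycline with compound; red signal alone, scaled from basal (0%) to zero light (-100%), flagged nonspecific or cytotoxic effects.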
p53ts 39C kill – qHTS Screen for Compounds that Selectively Target Cancer Cells with p53 Mutations: Cytotoxicity of p53ts Cells at the Nonpermissive Temperature. H1299-p53A138V viability at 39C, ATP luminescence, 24 h. Potency, µM (series often up to 46.1 µM), for inactives: top-dose activity change, negative = cell killing, most hits filed as cytotoxic. 130,000 tested, 1.5% active; also: % is scaled to controls: 0 for no effect and ±100 for the full control effect; nearly all actives have a fitted effect of over 55% in size
Starred values were filed as active, the others as inactive; ? = inconclusive; . = not tested or not shown; ! = not confirmed by another sample; [ ] = remark or other dose. Unless noted, calls follow the shape of the dose curve; as a rule, active = well fitted curve in the direction sought with a large enough effect; inconclusive = small, poorly fitted or top-dose-only effect, or another doubt; inactive = no such curve, though single readings can be large; an effect the other way counts as inactive or inconclusive. Potency is read from the fitted curve at half-maximal effect.

SMILES | p53ts 32C tox | ERK AVP inh | Imprint erasure | IkB sig inh | p53ts 39C kill
Cc1ccccc1Cn1nnc2c(=O)[nH]c(C3CCCN(C(=O)c4ccc(C(C)(C)C)cc4)C3)nc21 (stereo not drawn) | 8% | . | -12%[10.9 µM] | ? | 32µM*
COc1ccc(-c2cc(C(=O)NCCc3ccccc3)c3c(-c4ccccc4)[nH]nc3n2)cc1OC | ? | . | -3%[10.9 µM] | 8% | 13µM*
CCc1ccc(NC(=O)c2ccc3c(=O)n4nc(Nc5ccccc5C)sc4nc3c2)cc1 | 13µM* | . | 5%[10.9 µM] | ? | ?
O=[N+]([O-])c1ccccc1Nc1ccccc1 | 9%[1.84 µM] | 16µM* | 0% | -2% | 10%
COc1cccc(-c2cncnc2NCc2cnc(C)cn2)c1 | 17% | -8% | -14% | 1%[11.4 µM] | -3%
Cc1ccc(NC(=O)CSc2nnc3[nH]c(=O)cc(-c4ccccc4)n23)cc1Cl | ? | . | -13%[10.9 µM] | ? | 1.6µM*
Cc1nnc(SCCC(=O)Nc2nc(-c3ccccc3)ns2)s1 | 42% | 32µM* | -39% | ? | 35%
O=S(=O)(NCC(Nc1ccc(Cl)cc1)c1ccccc1)c1ccccc1 (stereo not drawn) | ? | . | -1%[10.9 µM] | ? | 22µM*
Cc1occc1C(=O)Nc1ccc2c(c1)CCC2 | ? | -21% | -87% | 4% | ?
CN(C)CCCN1c2ccccc2Sc2ccc(Cl)cc21 | ? | ? | -13% | 3%[25.6 µM] | 10µM*!
CC(C)S(=O)(=O)c1oc(-c2ccc(F)cc2)nc1S(=O)(=O)c1ccccc1 | 4µM* | . | -42%[10.9 µM] | ? | 0.79µM*
O=C(O)c1ccccc1NS(=O)(=O)c1cccc2ccccc12 | 2% | . | . | . | -2%
Cc1nnc(SCC(=O)NCc2cccc(F)c2)c2nn(-c3ccccc3)c(C)c12 | 19% | . | -7%[10.9 µM] | -3% | 5%
COc1ccc(C(C)=O)cc1COC(=O)c1cnc(C)cn1 | 3% | -16% | 16µM* | -3% | 3%
Cc1cc(C)cc(N(CC(=O)O)S(=O)(=O)c2cccnc2)c1 | 1% | . | -4% | 4% | -5%
Oc1ccc(Br)cc1/C=N/n1cnc2ccccc21 | -3% | 16µM* | -13% | 10% | -5%
CN1CCc2nc(N)nc(-c3nc(N)nc4c3CN(C)CC4)c2C1 | 0%[9.22 µM] | -10%[11.5 µM] | -6%[10.9 µM] | 1%[11.4 µM] | 0%[9.22 µM]
NC(N)=NC[C@H](N)C(=O)O | -1%[9.22 µM] | -6%[11.5 µM] | 1%[10.9 µM] | -1%[11.4 µM] | 16%[9.22 µM]
COc1ccc(CC(=O)Nc2sc3c(c2C(=O)Nc2cccc(C)c2)CCCCC3)cc1 | -27% | . | -9%[10.9 µM] | ? | 10µM*
COc1ccc(C)cc1NC(=O)c1c2c(nc3ccccc13)C(=O)N(C1CCCCC1)C2 | -22% | . | -8%[10.9 µM] | ? | 10µM*
CN(C)CCC(=O)[C@@]1(O)CC[C@H]2[C@H]3CC=C4C[C@@H](O)CC[C@]4(C)[C@H]3CC[C@]21C | 9%[9.22 µM] | -14%[11.5 µM] | -28%[10.9 µM] | 5µM* | -5%[9.22 µM]
CCOc1cc(C2C(C#N)=C(N)Oc3n[nH]c(-c4ccccc4)c32)ccc1O (stereo not drawn) | 24% | 16µM* | 3% | -2% | -17%
COc1ccc(CCN(C)CCC[C@@](C#N)(c2cc(OC)c(OC)c(OC)c2)C(C)C)cc1OC | 20% | 33% | . | -4% | 11%
COc1ccccc1-c1cc(C(F)(F)F)nc(S(=O)(=O)CCCC(=O)Nc2ccccc2F)n1 | ? | . | -11%[10.9 µM] | ? | 3.2µM*
COc1ccc2c3c([nH]c2c1)[C@H]1C[C@@H]2[C@@H](C[C@@H](O)[C@H](OC)[C@H]2C(=O)O)CN1CC3 | -1%[9.22 µM] | 3%[11.5 µM] | -12%[10.9 µM] | 0%[11.4 µM] | 20%[9.22 µM]
SMILES | p53ts 32C tox | ERK AVP inh | Imprint erasure | IkB sig inh | p53ts 39C kill
CS(=O)(=O)c1ccc2nc(NC(=O)c3ccco3)sc2c1 | 13µM* | . | -79% | ? | 13µM*
O=C(NCc1cccs1)c1ccc(N2CCCCC2)nc1 | -11% | -4% | -35% | ? | -17%
CC(C)CC1NC(=O)C(CCCN)NC(=O)C(C(C)C)NC(=O)C2CCCN2C(=O)C(Cc2ccccc2)NC(=O)C(CC(C)C)NC(=O)C(CCCN)NC(=O)C(C(C)C)NC(=O)C2CCCN2C(=O)C(Cc2ccccc2)NC1=O (stereo not drawn) | -10% | -26% | -30% | . | 5µM*
O=S(=O)(O)CCCc1cccc2ccccc12 | 2%[9.22 µM] | 4%[11.5 µM] | ? | -1%[11.4 µM] | 1%[9.22 µM]
COc1ccc2nc(NC(=O)c3nc(S(=O)(=O)Cc4ccccc4)ncc3Cl)sc2c1 | 13µM* | . | -44%[10.9 µM] | ? | 5µM*
COc1ccccc1N=c1oc2cc(O)ccc2cc1C(N)=O | ? | -6% | 2% | ? | 13µM*
COc1ccc(Cc2nnc(N/N=C/c3ccc(O)cc3)[nH]c2=O)cc1OC | . | . | . | . | 2.8µM*
NC1=NC(c2ccc(Br)cc2)n2c(nc3ccccc32)N1 (stereo not drawn) | 7% | -24% | -16% | 9% | -17%
Cc1nnc(SCC(=O)NCc2ccccc2F)c2nn(-c3ccc(Cl)cc3)c(C)c12 | -20% | . | -10%[10.9 µM] | 7% | 43%
Cc1cccc(Nc2nc(-c3cccs3)cs2)n1 | ? | . | . | . | -20%
CN1c2cc(Cl)ccc2-c2nc(SCC(=O)Nc3ccc(F)cc3F)ncc2S1(=O)=O | -12% | . | -8%[10.9 µM] | 4% | 10µM*
COc1ccc(S(=O)(=O)NCc2ccc3c(c2)CCN3C(=O)c2ccccc2)cc1OC | 5% | . | 7%[10.9 µM] | 0% | -4%
O=C(O)[C@@H]1[C@@H]2C[C@H]([C@@H](Br)[C@H]2N2C(=O)CCC2=O)[C@@H]1C(=O)O | -11%[9.22 µM] | ? | -9%[10.9 µM] | -1%[11.4 µM] | -7%[9.22 µM]
CN1CCN(c2ccccc2NC(=O)c2ccc(Br)o2)CC1 | 2% | 20µM* | 1% | -1% | -4%
COc1cccc(NC(=O)C2CCC(CNS(=O)(=O)c3ccc4c(c3)CCCC(=O)N4)CC2)c1 (stereo not drawn) | -6% | . | 11%[10.9 µM] | ? | -25%
CCS(=O)(=O)c1oc(-c2ccc(F)cc2)nc1S(=O)(=O)c1ccc(Br)cc1 | 7.1µM* | . | -34%[10.9 µM] | ? | 1.6µM*
O=C(Nc1ccc(NC(=O)C23CC4CC(CC(C4)C2)C3)cn1)c1ccco1 | -7% | -5% | -2% | 0% | -17%
COC(=O)c1ccccc1NC(=O)c1cc2c(s1)-c1ccccc1OC2 | 29% | . | -8%[10.9 µM] | ? | -11%
Cc1ccn2c(Nc3ccc(C(C)C)cc3)c(-c3cccnc3)nc2c1 | -1% | . | -11%[10.9 µM] | ? | 25µM*
CN(C)S(=O)(=O)c1ccc2nc(NC(=O)c3cccnc3)sc2c1 | 16µM* | ? | -55% | -1% | ?
C[C@H](C(=O)c1ccncc1)c1ccccn1 | 2%[9.22 µM] | -2%[11.5 µM] | -10%[10.9 µM] | 1%[11.4 µM] | 3%[9.22 µM]
c1ccc(-c2ccc(N3CC4(CCNCC4)C3)cc2)cc1 | 20µM* | ? | . | 30%[11.4 µM] | 16µM*
COC(=O)c1cc(-c2c[nH]c3ccccc23)n[nH]1 | 12% | -15% | -2% | 1% | 10%
O[C@@H](c1cc(-c2ccccc2)nc2c1ccc1ccccc12)C1CCCCN1 (stereo partly drawn) | . | . | -7%[10.9 µM] | . | .
